Source: PubChem (several laboratories)
Only some compounds are listed: those with a hit (about 2.8% of all), similar ones and a draw of the others.
MITF TRPM1 inh – inhibitors of MITF-driven TRPM1 promoter in melanoma cells | SK-MEL-5 TRPM1 promoter luciferase, 24 h | inhibition, % at 12.5 µM | hit rate 0.83% among 330,000;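 active = mean inhibition across replicates of 60% or more, whatever share of single replicates reaches that level; inconclusive = some that reach 60%, reason not given; inactive = mean inhibition across replicates below 60%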
CF NFkB block – inhibitors of cystic fibrosis induced NF-kB; hit rate 0.86% among 360,000; AID 588850; KKLEB NF-kB-GFP reporter, PAF-induced, GFP fluorescence overnight; inhibition, % at 5 µM;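 active = at least 50% inhibition at 5 µM, scaled per plate between neutral and stimulator controls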;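 also: PAF is a Pseudomonas aeruginosa culture filtrate used as stimulus; plate controls were PAF-stimulated DMSO wells for no effect and unstimulated DMSO wells for full effect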
Shn3 3UTR inh – Schnurri-3 reporter inhibition in Clone20 osteoblasts. hit rate 0.52% among 360,000. Clone20 osteoblast Shn3 3'UTR firefly luciferase, 24 h. inhibition, % at 12.5 µM;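 active = mean inhibition of at least 75% with every replicate also reaching 75%; inconclusive = mean inhibition at least 75% but some replicate below; inactive = mean inhibition below 75%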;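 also: 0% = median of neutral control wells and 100% = pilot-screen positive control compound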
HIF-2a inh – HIF-2a inhibition. inhibition, % at 18.8 µM. hit rate 0.72% among 360,000. 786-0 RCC cells HIF-2a reporter, luciferase luminescence, overnight;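 active = inhibition of the luminescence signal of 40% or more relative to plate controls, in a single-dose primary screen at 18.75 µM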
Peg3 prom inh – reduces Peg3 promoter-driven luciferase expression in HeLa; HeLa PEG-Prom luciferase reporter, luminescence, overnight; inhibition, % at 20 µM; hit rate 1.7% among 360,000; AID 588405;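 active = inhibition of at least 50% at 20 µM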
KKLEB tox – CF airway cell cytotoxicity counter-screen; activity change (cytotoxicity), % at 5 µM; hit rate 0.36% among 360,000; KKLEB CF airway cells viability, ATPlite luminescence, overnight; hits give low values; cells stimulated with P. aeruginosa culture filtrate;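 active = corrected activity change at or below -50% at 5 µM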
Numbers without * were called inactive; ? = inconclusive; · = no result shown.

SMILES | MITF TRPM1 inh | CF NFkB block | Shn3 3UTR inh | HIF-2a inh | Peg3 prom inh | KKLEB tox
CC(=O)OCC(=O)C1(O)CCC2C3CCC4=CC(=O)C=CC4(C)C3C(O)CC21C (configuration not stated) | -6.2 | 74.9* | -72.8 | 23.0 | -7.0 | 30.9
CC(C)n1ncc2c(C(=O)NCc3cccnc3)cc(C3CC3)nc21 | 2.5 | -2.0 | 6.8 | 12.5 | 0.8 | 2.2
COc1ccc(CN(C)CCCn2cnc(C(=O)Nc3ccc(C)c(C)c3)n2)cc1OC | 3.9 | 16.4 | -21.7 | -7.3 | -7.8 | -10.8
COc1ccc(NC(=O)c2cc(C)nc3ccccc23)cc1S(=O)(=O)N1CCOCC1 | 5.2 | 10.6 | -4.7 | 11.6 | -30.3 | -6.3
COc1ccccc1Cc1c(C2CCCCC2)nc2ccc(C)cn12 | · | 0.8 | -1.0 | -54.4 | 74.3* | -0.3
COc1ccc(CC(N)c2csc(NC(=O)c3ccc(OC)cc3)n2)cc1 (configuration not stated) | · | -0.4 | 4.3 | -6.3 | 16.4 | -6.9
NC(N)=N/N=C/c1ccc(OCc2ccc(Cl)cc2)cc1 | -34.6 | 35.4 | 73.2 | -124.3 | 110.1* | -31.0
O=C(C[C@H]1C/C=C\CC[C@H](Cc2ccc(F)cc2)C(=O)O[C@@H](c2ccccc2)CNC1=O)N[C@H](CO)Cc1ccccc1 | 3.2 | 4.5 | -20.1 | 1.7 | 12.1 | -6.6
FC(F)(F)c1cc(CO[C@@H]2CCCN[C@@H]2c2ccccc2)cc(C(F)(F)F)c1 | -2.5 | 11.9 | -15.3 | -1.6 | 71.8* | 4.0
CCc1ccc(CNC(=O)C2Cc3cc(S(=O)(=O)N4CCCC4)ccc3N2C(C)=O)cc1 (configuration not stated) | -6.9 | -19.4 | 9.3 | -32.5 | -50.8 | 3.1
COc1ccc(NC(=O)CSc2ncnc3c2sc2ccccc23)c(OC)c1 | -11.0 | 53.1* | 4.8 | 15.1 | 44.8 | -55.4*
COc1cc(/C=N/Nc2nc(Nc3ccccc3)nc(-n3nc(C)cc3C)n2)cc(OC)c1OC | 0.1 | 72.2* | 53.9 | -81.9 | 32.1 | -0.2
COc1ccc(NC(=O)c2c(Nc3ccccc3)sc(C(=O)c3ccc(F)cc3)c2N)cc1 | 53.2 | 41.1 | 44.8 | -16.3 | 29.6 | -53.2*
CCOC(=O)c1c(C)n(-c2ccc(C)cc2)c2ccc(OCC(O)CNCCCO)cc12 (configuration not stated) | 70.1* | 11.7 | -1.2 | 17.3 | 105.2* | -14.8
COc1cc(/C=N/Nc2nc(N3CCCC3)nc(N3CCCC3)n2)ccc1O | 3.4 | -6.4 | -7.5 | 10.6 | 7.9 | 6.4
CCN(CC)c1c([N+](=O)[O-])ncn1C | 3.5 | 8.8 | -5.2 | 0.4 | 4.2 | 3.0
O=C(CN1C(=O)c2ccccc2S1(=O)=O)c1ccccc1 | 59.6 | 0.5 | 51.9 | 46.5* | 53.5* | 0.6
CCc1cccc(C)c1NC(=S)NCCc1c(C)[nH]c2ccc(C)cc12 | 16.5 | -13.4 | 13.9 | 16.0 | 51.4* | 8.4
CC1(C)Cc2c(c(N3CCOCC3)nc3snc(Br)c23)CO1 | 0.9 | 30.8 | 17.0 | 29.2 | 92.1* | -23.6
Cc1ccc(Cl)c(NC(=O)CCl)c1Cl | 18.2 | -1.4 | -18.2 | 17.6 | 23.0 | -5.7
CC1CCCCC1NC(=O)NC(=O)CCl (configuration not stated) | · | 11.1 | 7.0 | 12.7 | 55.0* | -4.6
O=C(O)c1ccc2noc(-c3ccccc3)c2c1 | -51.0 | 4.1 | -76.2 | -171.7 | -170.1 | 14.1
NC(=O)C12C(=O)NC(=O)C1(C(=O)O)C21CCCC1 (configuration not stated) | -8.9 | -5.3 | -9.7 | 4.2 | 3.6 | 16.0
CN1CCN(CCCNC(=O)c2ccc(/C=C3/Sc4ccccc4N(Cc4cccc(Cl)c4)C3=O)cc2)CC1 | 7.7 | 13.9 | 16.3 | 13.8 | 83.5* | -19.8
Cc1cccc(-n2c(=O)[nH]c3c(C(N)=O)nc(-c4ccccc4Cl)nc32)c1 | -5.6 | 15.4 | 20.0 | 14.3 | 28.2 | -15.9
SMILES | MITF TRPM1 inh | CF NFkB block | Shn3 3UTR inh | HIF-2a inh | Peg3 prom inh | KKLEB tox
O=C(Cc1cccc(NC(=O)C2CCN(C(=O)CCc3ccccc3)CC2)c1)Nc1cccc(C(=O)N2CCCC2)c1 | 15.7 | 4.6 | 15.1 | 6.9 | -0.8 | 4.0
Cc1ccc(NC(=O)CO/N=C(\N)c2ccccc2)cc1C | -7.9 | -14.6 | 88.7* | -11.1 | -12.4 | 6.7
COC(=O)C[C@H](NC(=O)Cn1cnc2c(SC)nc(N)nc21)C(=O)OC | -5.4 | 13.2 | -17.9 | 1.3 | -4.6 | 1.0
CCCCCc1cc(=O)oc2c(C(CCN(CC)CC)c3ccc(OC)cc3)c(OC)cc(OC)c12 (configuration not stated) | 81.2* | 2.9 | -14.6 | 18.8 | 101.0* | -8.3
O=C1Nc2c(Br)cc(Br)c3cccc1c23 | -8.4 | -22.4 | 6.9 | 2.0 | 73.6* | -2.6
CCOC(=O)c1sc(NC(=O)CCN2CCN(C)CC2)c(C(=O)OCC)c1C | 29.2 | -28.0 | -10.5 | -16.6 | 83.6* | -2.6
O=C1/C(=C/c2ccc3c(c2)OCO3)SC(=S)N1CCC(=O)N(CCO)c1ccccc1 | · | -38.6 | -58.8 | 42.5* | 19.5 | 9.4
CCN(CC)c1ccc(/C=N/NC(=O)c2nnn(-c3nonc3N)c2C(C)C)c(O)c1 | 68.2* | 41.0 | 92.3* | 0.7 | 53.0* | -26.1
CCOC(=O)/C(N=Nc1ccc(F)cc1)=C(/O)c1ccc([N+](=O)[O-])cc1 | 15.6 | 66.9* | 2.2 | -1.0 | -6.2 | -14.3
Cc1nc(Nc2ccc3c(c2)OCCO3)c2oc3ccccc3c2n1 | -7.6 | -1.2 | -13.0 | -26.1 | -15.6 | 0.5
O=C(COc1ccc([N+](=O)[O-])cc1)Nc1ccc(C(=O)NCc2cccnc2)cc1 | 5.6 | -1.3 | 74.9 | 19.4 | 74.5* | 5.7
C[C@H](O)[C@@H]1C(=O)N2CCc3ccc(-c4ccccc4)cc3[C@@H]2C[C@@H]1N(C)C(=O)Nc1cc(Cl)cc(Cl)c1 | 13.0 | -15.2 | -1.0 | 13.7 | 49.1 | -16.6
C[C@@H]1CN([C@H](C)CO)S(=O)(=O)c2ccc(C#Cc3ccccc3F)cc2O[C@H]1CN(C)C(=O)c1ccc2c(c1)OCO2 | · | 12.5 | 38.3 | -25.4 | 56.5* | 0.8
[O-]/C(=C(\C(=S)Nc1cccc2ccccc12)[n+]1cccc(CO)c1)c1ccc(Cl)s1 | 18.1 | -2.0 | 12.4 | 2.5 | 16.0 | 0.4
CN(Cc1ccccc1)C(=O)c1ccc(NC(=O)Cc2ccc(NC(=O)C3CCCN(C(=O)C4CC4)C3)cc2)cc1 (configuration not stated) | 2.9 | 6.3 | -5.4 | -10.8 | 0.3 | 4.2
COc1ccccc1-c1noc(CCCC(=O)NC2CCCC2)n1 | 14.0 | 3.4 | -0.2 | 15.1 | -6.6 | -3.4
Cc1cc(C)c(NC(=O)c2cccs2)c(C)c1NC(=O)c1cccs1 | -9.1 | -6.5 | 22.4 | 7.0 | 23.2 | -1.2
O=C(COc1c(Br)cc(Br)c2cccnc12)N1CCCCC1 | 15.4 | -8.6 | -1.2 | -24.9 | -6.9 | -6.1
